Results on 92 compounds are retold here after PubChem BioAssay AID743279 (National Center for Advancing Translational Sciences (NCATS), 2014).

The whole screen tested about 360,000 compounds, of which about 17,000 (4.7%) were called active. Inconclusive results (about 5%) are left out. The entries come from a sample that favours actives as a whole. Values without a mark were called inactive. Cut-off read from the data, not from the text of the source: active = activity change below about -50%; inconclusive = mostly about -30% to -49%; inactive = weaker than that.
% is set by controls: 0 for no effect and ±100 for the full control effect.

The test in a line: qHTS for Inhibitors of Inflammasome Signaling: IL-1-beta AlphaLISA Primary Screen. The note with it: THP-1 LPS/ATP IL-1B secretion, 16 h; at 57.5 µM, stronger effect = lower value. In a few lines:
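Secreted IL-1B measured by AlphaLISA bead assay after 16 h compound exposure of THP-1 cells; compounds (final up to 57.5 uM) added 1 h before LPS (250 ng/mL) and ATP (1.25 mM) stimulation; lower signal means less secretion.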
A general note: In qHTS, concentration-response curves come from the screen itself.
As for `CCc1nc2ccc(C(=O)NC3CCN(Cc4ccccc4)CC3)cn2c1N(CC)CCOC`, the activity change is -7.01%.

As for `O=C(CSc1ccccc1)Nc1ccc(C(=O)Nc2cccc(O)c2)cc1`, the activity change was 3.28%.

Take `COC(=O)[C@@]12C[C@@H](CC(=O)N3CCC(c4ccccc4)CC3)C(=O)N(Cc3ccccc3)C1=CCC(C)(C)C2`: the activity change was -70.2% (active).

Consider `O=C(CSc1nc(C2CC2)nc2ccccc12)Nc1cccc(O)c1`, for which the activity change was 2.55%.

On to `Cc1ccc(-c2cnc(C(O)c3cccc(C)c3C)[nH]2)cc1` (configuration not stated), for which the activity change was -19.2%.

For `Cc1ccc(/C=C2\CCn3c2nc2cc(C(=O)O)ccc2c3=O)c(C)c1`, the activity change was 12.5%.

For the compound `CCCCn1nnnc1NCc1cc(OC)c(OC)c(OC)c1`, the activity change was 25.2%.

As to `c1cc(-c2ccc3[nH]ccc3c2)n2ccnc2c1`, the activity change is 10.3%.

For `COc1cc(C(=O)N(C)Cc2cccc(OC)c2OC)ccc1OCC(=O)Nc1cccc(C(F)(F)F)c1`, the activity change is -57.3% (active).

On to `CC[C@]12c3[nH]c4ccc(OC)cc4c3CCN1C(=O)C(CC(=O)NCc1ccco1)C[C@@H]2C(=O)N1CCN(C(=O)C2CC2)CC1` (some centres not stated), for which the activity change was 16.2%.

As to `COc1ccccc1NC(=O)CC(NCCN(C)C)C(=O)O` (configuration not stated), the activity change was 12.6%.

Regarding `Cc1ccc(Nc2c(O)nc[nH]c2=O)cc1C`, the activity change is 13.4%.

As to `C=CCC[C@H](Cc1ccc(F)cc1)C(=O)OC[C@H](C)NC(=O)[C@H](CC=C)CC(=O)N(CCO)Cc1ccccc1`, the activity change was -17.2%.

Turning to `COC(=O)c1ccc(NCc2cc(O)ccc2O)cc1`, the activity change was -110% (active).

In the case of `CCCCNc1nc2c(c(=O)[nH]c(=O)n2C)n1CCOc1ccccc1`, the activity change is 26.9%.

For `COc1cccc(CN(C)CC(O)COC(c2ccccc2)c2ccccc2C)c1` (configuration not stated), the activity change is -77% (active).

`Cc1ccc(S(=O)(=O)CCC(=O)OCC(=O)N(C)Cc2ccccc2)cc1`: the activity change was 8.91%.

As for `O=[N+]([O-])c1ccccc1OCCCCN1CCCCC1`, the activity change was 15.9%.

With `CC1C(=O)Nc2ccccc2N1C(=O)c1ccc(F)cc1F` (configuration not stated), the activity change is 10.1%.

Consider `CCN(C(=O)COc1ccc(C(=O)c2ccccc2)cc1)c1ccccc1`, for which the activity change was -69.8% (active).

Consider `COc1ccc(-c2cc(C(F)(F)F)nc(S(C)(=O)=O)n2)cc1OC`, for which the activity change is -105% (active).

In the case of `CC(=O)c1c(C)[nH]c(C(=O)COC(=O)c2cccs2)c1C`, the activity change is 17.9%.

For `CCc1ccccc1NC(=O)CSc1nnc([C@@H](NC(=O)OC(C)(C)C)C(C)C)o1`, the activity change was 11.8%.

For `Cc1ccc(O)c(-c2cc(C(=O)NCc3ccccc3)[nH]n2)c1`, the activity change is -0.0227%.

Turning to `CCN(C(=O)CN1C(=O)/C(=C/c2ccc(F)cc2)SC1=S)C1CCS(=O)(=O)C1` (configuration not stated), the activity change is 0%.

`Cc1coc2c(O)cc3c(c12)OC1(N2CCCCC2)C(=O)NCCCC31` (configuration not stated): the activity change is -99.3% (active).

Take `Cc1ccc(S(=O)(=O)N(C)C)cc1NC(=O)CN1c2cccc3cccc(c23)S1(=O)=O`: the activity change is 12.6%.

For the compound `O=C(c1ccc(Oc2ccc(Cl)cc2)c([N+](=O)[O-])c1)N1CCCC1`, the activity change was -22.3%.

Consider `CCc1nc2c(OCc3ccc(C(F)(F)F)cc3)cccn2c1N(C)C(=O)CC(C)C`, for which the activity change was -8.97%.

As for `COC1(C2=NCCN2)COc2ccccc2O1` (configuration not stated), the activity change was 6.63%.

For the compound `N#Cc1nc(Cc2cccc3ccccc23)oc1NCc1ccc2c(c1)OCO2`, the activity change was -53.4% (active).

Regarding `Cc1ccc2c(C)c(C(=O)N3CCN(c4ccncc4)CC3)oc2c1C`, the activity change is -52.1% (active).

For `COc1ccc(C(O)c2nc(-c3ccc4c(c3)OCO4)cs2)cc1` (configuration not stated), the activity change was -22.4%.

`CCCCCCSc1ccc([C@@H]2[C@@H]3C(=O)N(CC)C(=O)[C@@H]3[C@]3(C(=O)OC)CCCCN23)cc1OC`: the activity change is -74.8% (active).

Regarding `COC(=O)C[C@@H]1C=C[C@@H](NC(=O)c2ccc3c(c2)OCO3)[C@@H](CO)O1`, the activity change was 7.5%.

For the compound `CC1=NC2(CCCc3c2no[n+]3[O-])N(O)C1(C)C` (configuration not stated), the activity change was 1.59%.

In the case of `COc1ccc(C(CNC(=O)COc2ccc([N+](=O)[O-])cc2)N2CCCCC2)cc1` (configuration not stated), the activity change is -22.1%.

As to `CCCS(=O)(=O)NC(=O)C1(C)CCCN(C(=O)c2ccnc(Cl)c2)C1` (configuration not stated), the activity change is 15.3%.

For `C[C@H]1CN([C@@H](C)CO)C(=O)c2cc(-c3cccc(F)c3)cnc2O[C@@H]1CN(C)S(C)(=O)=O`, the activity change was 7.01%.

Regarding `CC1C(C)N(C(=O)CCl)c2ccccc2N1C(=O)CCl` (configuration not stated), the activity change is -101% (active).

For the compound `Cc1nnc(SCC(=O)N2c3ccccc3C(C)(c3ccc(Cl)cc3)CC2(C)C)s1` (configuration not stated), the activity change was -71.6% (active).

As to `COc1ccc(OC)c(Nc2nc(-c3ccc(O)c(O)c3)cs2)c1`, the activity change is -70% (active).

As for `CCCNC(=O)c1cc(C2CCCCN2C(=O)OC)on1` (configuration not stated), the activity change is 0%.

Regarding `CCN1CCCC1Cn1cnc2c([nH]c3cc(OC)ccc32)c1=O` (configuration not stated), the activity change is -21.8%.

For `COc1ccc(Cl)cc1-c1cc(C(=O)Nc2cc(OC)c(OC)c(OC)c2)[nH]n1`, the activity change is -10.3%.

As for `O=C(NCCc1ccc(F)cc1)c1ccc(S(=O)(=O)N2CCCCC2)cc1`, the activity change is 7.26%.

As to `Cc1c(NC(=O)CSc2nnc(-c3cccnc3)n2N)c(=O)n(-c2ccccc2)n1C`, the activity change is 25.5%.

`NC(CSC1(c2ccccc2)c2ccccc2-c2ccccc21)C(=O)O` (configuration not stated): the activity change was 24.5%.

For `COc1cccc(NC(=O)COC(=O)CCOc2ccccc2OC)c1`, the activity change is -1.64%.

In the case of `CCC(CC)COC(=O)C1=C(C)NC(=O)NC1c1ccc([N+](=O)[O-])cc1` (configuration not stated), the activity change was -2.87%.

With `Cc1ccc(F)c(S(=O)(=O)NC(=O)C2(C)CCN2C(=O)CCc2cccs2)c1` (configuration not stated), the activity change was 0.428%.

Take `Cc1ccc(S(=O)(=O)Nc2ccccc2CNc2c(C)n(C)n(-c3ccccc3)c2=O)cc1`: the activity change was -4.94%.

`O=C(/C=C/c1ccc(Cl)cc1Cl)NCc1ccco1`: the activity change is -10.5%.

With `O=C(Nc1cccc(O)c1)c1ccc(C(=O)c2ccccc2)o1`, the activity change is -53.4% (active).

As to `COc1ccc(CN2CCC(C)(Oc3cccc(F)c3)C2)c2ccccc12` (configuration not stated), the activity change was 6.61%.

Turning to `CCC(CO)Oc1cc(NC(=O)c2ccc(Cl)cc2)c2ncn(C(C)C)c2c1` (configuration not stated), the activity change is -3.64%.

`COc1ccc(-n2ncc3c2CC(C)(C)CC3NC(=O)CCc2c(C)noc2C)cc1` (configuration not stated): the activity change entry was “inactive”.

In the case of `Cc1ccc(S(=O)(=O)N2CCCC2C(=O)OCc2nc3sc(C)c(C)c3c(=O)[nH]2)cc1` (configuration not stated), the activity change was -4.97%.

On to `CC1CCCCC12NC(=O)N(CC(=O)OCC(=O)NCc1ccc(F)cc1)C2=O` (configuration not stated), for which the activity change was 28%.

Turning to `COc1cc([N+](=O)[O-])ccc1NC(=O)COC(=O)CCOc1ccc(C)cc1`, the activity change is -81.7% (active).

Consider `C#CCOCCOCCOCCNc1nc(N2CCN(C(=O)[C@H](CCCCN)n3cc(CCC(=O)O)nn3)CC2)nc(N2CCN(C(=O)[C@H](CCCCN)n3cc(CC(C)O)nn3)CC2)n1` (some centres not stated), for which the activity change is 3.3%.

With `CCOC(=O)N1CCN(C(=O)C[C@@H]2C[C@@]3(C(=O)OC)CC(C)(C)CC=C3N(Cc3ccco3)C2=O)CC1`, the activity change is 5.52%.

Take `Cc1ccc2oc(=O)ccc2c1`: the activity change is 12.6%.

Take `S=C(NN=C1CCN(Cc2ccccc2)CC1)NC1CCCCC1`: the activity change is 0%.

Take `O=C(CCC1CCCN(C(=O)Cc2ccc(F)cc2)C1)N1CCN(c2ccccn2)CC1` (configuration not stated): the activity change was -15.7%.

Turning to `CCCc1ccc(S(=O)(=O)N2CCN(C(=O)c3cc(C)on3)CC2)cc1`, the activity change was 21.7%.

Regarding `COc1ccc(OCc2cc(C(=O)N3CCCC3)no2)c2ccccc12`, the activity change is 0%.

For the compound `CCCS(=O)(=O)NC(=O)C1(C)CCCN(C(=O)c2cccs2)C1` (configuration not stated), the activity change is 1.15%.

`O=C(COC(=O)c1cncc(Br)c1)Nc1ccc(S(=O)(=O)N2CCOCC2)cc1`: the activity change was -5.39%.

With `COCCCNC(=O)c1ccc(-c2c(C)noc2C)c2ccoc12`, the activity change was 46.4%.

On to `CC(C)CCC(=O)Nc1cc(S(=O)(=O)N2CCOCC2)ccc1N1CCCC1`, for which the activity change is -21.6%.

In the case of `CC(C)c1ccc(/C=C/C(=O)NCCCN2CCOCC2)cc1`, the activity change is -1.14%.

In the case of `COC(=O)c1ccc2nc(-c3ccccc3)c(Cc3ccc(OC)cc3C)n2c1`, the activity change is -3.04%.

With `O[C@@H]1C[C@H](c2ccccc2)N(Cc2cccs2)C[C@H]1n1cc(C2CC2)nn1`, the activity change is -20.7%.

For `COc1ccc2[nH]c(C(=O)N/N=C/c3cc(OC)c(OC)c(OC)c3)cc2c1`, the activity change is -6.28%.

In the case of `Cc1ccc(-c2ccc(CN3C(C(C)C)C(=O)N(Cc4cn(CCC5OCCCO5)nn4)CCS3(=O)=O)cc2)cc1` (configuration not stated), the activity change was 13%.

As for `O=C(NCCS(=O)(=O)N1CCN(c2ccccc2)CC1)c1cc(=O)c2ccccc2o1`, the activity change was -1.79%.

For the compound `CCCCNC(=O)CN1C(=O)NC(Cc2ccccc2)(Cc2ccccc2)C1=O`, the activity change was 4.67%.

For `Oc1c(Cl)cc(Cl)cc1/C=N/c1ncn[nH]1`, the activity change is -20.2%.

As to `O=C(Nc1ccccc1C(=O)Nc1ccncc1)c1ccc([N+](=O)[O-])cc1`, the activity change was -6.48%.

As for `C/C(=N\OCC(=O)O)c1ccc(Cl)cc1`, the activity change was 0%.

As to `O=C(/C=C\c1ccc2c(c1)OCO2)NC1(C(=O)Nc2ccc3c(c2)OCCO3)CCCCC1`, the activity change is -1.03%.

On to `COc1ccc(-c2cc(NC=O)c3ncc(-c4cccc(C(=O)N(C)C)c4)n3c2)c(OC)c1`, for which the activity change is 47.4%.

Consider `Cc1nccn1-c1ccc(NC(=O)[C@H]2O[C@@H](n3ccc(=O)[nH]c3=O)[C@H](O)[C@@H]2O)cc1`, for which the activity change was 20.2%.

For the compound `CSC1=N/C(=C\C=C\c2cccs2)C(=O)S1`, the activity change is -92.1% (active).

On to `O=C1NC[C@H](Cc2ccc(O)cc2)N(C[C@H]2CCCN2C[C@H](Cc2ccccc2)N2C[C@H](Cc3ccccc3)N(CCc3ccccc3)C(=O)C2=O)C1=O`, for which the activity change was -12.9%.

As to `CCC(CO)Oc1cc(NC(=O)c2cccc3ccccc23)c2ncn(C(C)C)c2c1` (configuration not stated), the activity change is -67.6% (active).

As for `Cc1cc(C)c2cc(C#N)c(N3CCNCC3)nc2c1`, the activity change is -29.2%.

With `Cn1cc(C2OC(=O)c3ccccc32)c2ccccc21` (configuration not stated), the activity change is -66% (active).

Consider `Cc1ccnc(-n2sc3ccccc3c2=O)n1`, for which the activity change was -95.9% (active).

As to `COc1ccc(S(=O)(=O)N2CCCCC2)cc1C(=O)NC1CCS(=O)(=O)C1` (configuration not stated), the activity change is -14.7%.

Consider `COc1ccc(-n2cc(CN(C)Cc3n[nH]c(=O)[nH]3)c(-c3cccc(F)c3)n2)cc1`, for which the activity change is -3.96%.
